The structures appear in SMILES notation. Hit rate of the full screen: of about 190,000 compounds, about 810 (0.43%) were called active. Rule as the data show it: active = inhibition above about 50%; inactive = the rest. The list comes from a sample in which actives are over-represented; it also holds similar structures and randomly drawn compounds.

This experiment deals with Mannose-6-phosphate isomerase (Homo sapiens) (UniProt P34949). Briefly: MPI enzyme activity inhibition – biochemical, fluorescence intensity, coupled assay, primary screen (AID 1209).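 Also: plate controls were DMSO vehicle for no effect and wells lacking substrate for full effect.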 Conditions: purified PMI enzyme, at 20 µM, active compounds read high.
Mannose-6-phosphate isomerase (Homo sapiens), sequence (P34949 whole entry, looked up): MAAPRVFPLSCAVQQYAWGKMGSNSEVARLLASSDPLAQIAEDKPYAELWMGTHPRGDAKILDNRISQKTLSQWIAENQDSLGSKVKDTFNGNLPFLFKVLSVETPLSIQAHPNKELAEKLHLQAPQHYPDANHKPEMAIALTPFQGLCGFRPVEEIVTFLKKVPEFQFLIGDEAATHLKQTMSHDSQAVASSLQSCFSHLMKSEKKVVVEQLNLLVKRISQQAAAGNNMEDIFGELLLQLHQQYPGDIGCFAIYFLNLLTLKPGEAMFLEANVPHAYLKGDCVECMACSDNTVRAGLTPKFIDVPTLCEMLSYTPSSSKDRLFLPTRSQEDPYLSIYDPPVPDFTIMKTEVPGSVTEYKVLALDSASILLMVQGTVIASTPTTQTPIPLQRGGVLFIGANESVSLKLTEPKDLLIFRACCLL
Turning to `O=C(/C=C/NNC(=O)c1ccc(Cl)cc1)c1ccccc1`, the inhibition is -4.1% (inactive).
Turning to `Cc1ccc(NC(=O)CSc2nnc(C)n2-c2ccccc2)cc1`, the inhibition is -1.7% (inactive).
For `Cc1ccc(OCC(=O)N/N=C/c2ccco2)cc1`, the inhibition is -1.5% (inactive).
In the case of `Cc1ccc(NC(=O)C2=C(O)c3sccc3N(C)S2(=O)=O)cc1` it was 1.9% (inactive); in that of `CCN1C(=O)S/C(=C/c2ccc(Sc3nc4ccccc4[nH]3)o2)C1=O`, 56.4% (active); in that of `COC(=O)c1c(-c2ccc(C)cc2)csc1NC(=O)C1CC=CCC1C(=O)O` (stereo not drawn), 7.7% (inactive).
In the case of `COC(=O)C1=C(NC(=O)c2ccccc2C)CCS1`, the inhibition was -17.4% (inactive).
With `COc1ccc(-c2[nH]c3ccccc3c2SCCNC(=O)c2ccccc2)cc1`, the inhibition was 7.4% (inactive).
For the compound `CCN(CC)c1ccc(NC(=O)c2ccccc2F)cc1S(=O)(=O)Nc1ccccc1OC`, the inhibition is 15.4% (inactive).
As to `CC1(C)CC2(CC(c3ccccc3F)c3cc(Cl)c(O)cc3O2)NC(=S)N1` (stereo not drawn), the inhibition was -8.2% (inactive).
As for `Cc1ccc(C)n1-c1ncn[nH]1`, the inhibition was 5.2% (inactive).
`Cc1cc(N/N=C/c2ccc(Cl)cc2Cl)nc(NCc2ccccc2)n1`: the inhibition is 20.3% (inactive).
Consider `CCOC(=O)c1sc(=S)n(-c2ccc(F)c(F)c2)c1N`, for which the inhibition is 27% (inactive).
For `CCOc1ccc(/C=N/n2cnnc2)cc1` the value was 84.4% (active); for `COc1ccc(S(=O)(=O)N2CCCC(C(=O)NCc3ccccn3)C2)cc1` (stereo not drawn), 14% (inactive).
For the compound `Cc1ncc(C[n+]2csc(CCOC(=O)CC34CC5CC(CC(C5)C3)C4)c2C)c(N)n1`, the inhibition was -0.1% (inactive).
Consider `Cc1cccc(C(C)C)c1NC(=O)COC(=O)Cc1ccsc1`, for which the inhibition was 9% (inactive).
In the case of `CCCn1nnnc1NCc1ccc(F)cc1` it was -4.6% (inactive); in that of `CN(C)C=Nc1nonc1N`, -5.6% (inactive).
`COc1ccc(-c2oc3cc(OC)c(O)c(OC)c3c(=O)c2OC)cc1O`: the inhibition was 3.4% (inactive).
For the compound `COc1ccc(/C=N/NC(=O)c2ccccc2)cc1CN1CCN(c2ccc(F)cc2)CC1`, the inhibition is -6.3% (inactive).
For the compound `CC1CCCN(S(=O)(=O)c2ccccc2[N+](=O)[O-])C1` (stereo not drawn), the inhibition was 9.5% (inactive).
As to `N#Cc1cnn2ccc(-c3ccc4c(c3)CCC4)nc12`, the inhibition is 0.4% (inactive).
Consider `CCOC(=O)CNC(=S)n1ncnc1N`, for which the inhibition is -9.1% (inactive).
In the case of `O=C(COC(=O)c1cnccn1)NCc1ccc2c(c1)OCO2` it was -15.9% (inactive); in that of `CN(Cc1nc2ccccc2c(=O)[nH]1)CC(O)COCc1ccco1` (stereo not drawn), 11.4% (inactive); in that of `Cc1ccccc1NC(=S)NC1CC2CCC(C1)N2Cc1ccco1` (stereo not drawn), -0.8% (inactive).
`CC(=O)SC(C[N+](=O)[O-])c1cn(C(C)=O)c2ccccc12` (stereo not drawn): the inhibition is 63.1% (active).
Turning to `Clc1ccccc1-c1nn2c(COc3ccccc3)nnc2s1`, the inhibition was 9.4% (inactive).
As for `CCOC(=O)Cc1csc(NC(=O)NC2(C(F)(F)F)Oc3cc(Cl)c(Cl)cc3O2)n1`, the inhibition was 57.5% (active).
For the compound `CCC(=O)NC(=S)Nc1ccc(NC(=O)COc2ccc(Cl)cc2Cl)cc1`, the inhibition was 5.1% (inactive).
As to `COc1ccc(CNc2cc(NCCCO)c([N+](=O)[O-])c3nonc23)cc1`, the inhibition was 52.3% (active).
As to `Cc1c(C(=O)N/N=C/c2ccc(-c3ccccc3[N+](=O)[O-])o2)sc(N)c1C#N`, the inhibition was 55.1% (active).
As to `CC(C)(C)C1CCC(=NNC(=O)c2ccccc2-n2cccc2)CC1` (stereo not drawn), the inhibition was 21% (inactive).
With `Cc1cc(C)cc(OCC(=O)Nc2cccc(-c3nc4ncccc4o3)c2)c1`, the inhibition was -1% (inactive).
As for `Cc1nn(C)c(C)c1N1C(=O)c2cccc3c(Br)ccc(c23)C1=O`, the inhibition is -0.5% (inactive).
In the case of `COc1ccc(OC)c(Nc2nc(=O)c3cccnc3s2)c1`, the inhibition is 68.3% (active).
In the case of `COc1ccc(NC(=S)NCC2CCN(c3ccc(OC)cc3)C2)cc1` (stereo not drawn), the inhibition was 49.3% (inactive).
For the compound `CNc1nc2[nH]c(=O)c3c(c2s1)OC(N)=C(C#N)C3c1cccc(F)c1` (stereo not drawn), the inhibition was 39.7% (inactive).
With `Oc1[nH]c2ccccc2c1C=NCC1CCCO1` (stereo not drawn), the inhibition was -2.9% (inactive).
On to `Cc1cc(C(=O)O)c(S(C)(=O)=O)s1`, for which the inhibition is -0.9% (inactive).
In the case of `Cc1ncc2c(c1OC(=O)c1ccc([N+](=O)[O-])cc1)COC(C)(C)OC2`, the inhibition is -1.9% (inactive).
Regarding `O=C(Nn1cnnc1)C1CCCN1S(=O)(=O)c1ccc(F)cc1` (stereo not drawn), the inhibition was -3.3% (inactive).
In the case of `O=c1c2ccccc2sn1-c1cc(S(=O)(=O)N2CCOCC2)ccc1N1CCOCC1` it was 104% (active); in that of `COc1ccccc1NS(=O)(=O)c1cccc(NC(=O)c2ccc3ccccc3n2)c1`, 17.4% (inactive).
Turning to `Cc1nc2ccc(NC(=O)N(C(C)C)C(C)C)cc2s1`, the inhibition is 3% (inactive).
For `COC(=O)c1ccc[n+](CC(=O)c2ccc(Br)cc2)c1`, the inhibition is -34.8% (inactive).
On to `COc1ccc(CCC(=O)NNC(=S)Nc2cccc(C(C)=O)c2)cc1`, for which the inhibition was 1.2% (inactive).
In the case of `CCN(c1ccccc1)S(=O)(=O)c1ccc(OC)c(NC(=O)CNC)c1`, the inhibition is 7.5% (inactive).
For `CCOCCCNC(=O)C(c1ccc(C)cc1)N(Cc1cccs1)C(=O)c1ccccn1` (stereo not drawn), the inhibition was 0.7% (inactive).
On to `Cn1c(SCC(=O)N2CCOCC2)nnc1-c1cccc(NC(=O)c2ccccc2F)c1`, for which the inhibition was 2.1% (inactive).
For the compound `Cc1ccc(COc2ccc(Br)cc2/C=N/O)cc1`, the inhibition was 19.7% (inactive).
As for `O=C1CCC([N+](=O)[O-])C(c2cccc(Br)c2)N1` (stereo not drawn), the inhibition was -1% (inactive).
As to `O=C(O)c1cc(-c2ccc(/C=C3/SC(=S)N(Cc4ccccc4)C3=O)o2)ccc1Cl`, the inhibition was -29.3% (inactive).
For `CCOC(=O)c1ccccc1NC(=O)COC(=O)c1ccc(C)c(S(=O)(=O)N2CCOCC2)c1` the value was 6.5% (inactive); for `CC(C)(C)c1ccc(C(=O)CSc2nc3ccccc3c(=O)[nH]2)cc1`, -6.3% (inactive).
For `Oc1ccc(CNc2ccc(F)cc2)c2cccnc12` the value was 36.2% (inactive); for `COC(=O)CCC(=O)COc1ccc(OC)cc1C#N`, 1.1% (inactive).
On to `Nc1nncn1C(=O)CCCN1C(=O)c2ccccc2C1=O`, for which the inhibition was 5.4% (inactive).
On to `CCOC(=O)c1c(NC(=O)CSc2nnc(Cc3ccccc3)o2)sc(C(C)=O)c1C`, for which the inhibition is 9.9% (inactive).
`c1cc2c3c(cccc3c1)C(N1CCCCCC1)=N2`: the inhibition is 15.8% (inactive).
For `COc1ccc(CN2C(=O)Cc3c2nc(N)c2c(N)nc(N4CCCCC4)c(C#N)c32)cc1` the value was 40.5% (inactive).
For `Cc1ccc(NC(=S)NNC(=O)Cn2nc(C(F)F)cc2C(F)F)cc1` the value was -10% (inactive).
For `Oc1ccc(/C=N/Nc2cc(N3CCCC3)nc(N3CCCC3)n2)cc1` the value was 32% (inactive); for `CCn1c(C)c(CS(=O)(=O)c2ccccc2)[nH]c1=O`, 85.5% (active); for `COc1cccc(CNC(=O)C(c2ccc(Cl)cc2)C(C)C)c1` (stereo not drawn), 10.2% (inactive).
In the case of `Cc1ccc(C)n1-c1cccc(S(=O)(=O)N2CCOCC2)c1`, the inhibition was -13.2% (inactive).
Turning to `Brc1c(NC2=NCCN2)ccc2nccnc12`, the inhibition was 54.4% (active).

The record behind these values is PubChem BioAssay AID1209 (Sanford-Burnham Center for Chemical Genomics, 2008).
